# Data: PubChem BioAssay
# Values joined by “and” are separate entries in the source; they are usually repeats but may differ in a detail not shown here. Identical values can stand only once. Inconclusive results are not listed. Active and inactive are the calls of the source.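 The calls were made as follows, unless noted: active = compounds killing one labelled cell type while sparing the other, by normalised counts and ratio limits, not self-fluorescent; inactive = the rest.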
# What was measured:
# [1] = polyglutamine-triggered caspase-3 activation inhibitors, cell-based (AID 1583); settings: polyglutamine-induced caspase-3 activation, cell assay; stronger effect = higher value;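 tested at 10 µM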
# [2] = differential killing of epithelial or mesenchymal cells, primary screen, imaging, PC-3E GFP, TEM4-18 mCherry, co-culture (AID 1345086); settings: imaging cell counts, at 1 µM; for red/green cell ratio (normalised): actives lie on both sides, counts scaled to control wells, 1 = unselective;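 as to all read-outs here: cells exposed to compound for 72 h before imaging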;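 as to red/green cell ratio (normalised): normalised mesenchymal count divided by normalised epithelial count so high means epithelial killing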
# [3] = liver-stage malaria parasite growth inhibition, primary screen, cell-based, HepG2, luciferase luminescence, HepG2 viability (AID 624349; in the data active = parasite load remaining mostly below about 12%, no sharp cut-off; inactive = mostly above about 10%;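 also: 100% = mean of DMSO negative control wells on the same plate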); settings: P. berghei liver stage in HepG2, luciferase luminescence, concentration not given here; parasite load remaining: stronger effect = lower value; viability: measured here: HepG2 viability without parasites
# [4] = test system: Aerobactin synthetase IucA (Klebsiella pneumoniae); assay: IucA aerobactin synthetase inhibitors, biochemical, Tocris library, absorbance (AID 1345561; call rule not given here;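 also: 100% = enzyme without compound and 0% = no enzyme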); settings: purified IucA enzyme assay, absorbance (OD) read-out; stronger effect = lower value;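 tested at 8 µM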
# [5] = growth inhibition of DIPG glioma cells, dose response, cell-based, SU-DIPG-XVII, MIPE5.0, CellTiter-Glo, qHTS (AID 1347060; cut-off not given, nearly all actives have AC50 up to about 26 µM;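 as to AC50: cells exposed to compound for 48 hours before viability readout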); settings: SU-DIPG-XVII viability, CellTiter-Glo ATP luminescence
# [6] = growth inhibition of DIPG glioma cells, dose response, cell-based, SU-DIPG-XIII, MIPE4.0, CellTiter-Glo, qHTS (AID 1347061; cut-off not given, nearly all actives have AC50 up to about 37 µM;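 also: cells exposed to compound for 48 hours before readout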); settings: SU-DIPG-XIII viability, CellTiter-Glo ATP luminescence
# [7] = growth inhibition of DIPG glioma cells, dose response, cell-based, JHH-DIPG-1, MIPE4.0, CellTiter-Glo, qHTS (AID 1347062; cut-off not given, nearly all actives have AC50 up to about 27 µM;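 as to AC50: cells exposed to compound for two days before readout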); settings: JHH-DIPG-1 viability, CellTiter-Glo ATP luminescence
# [8] = growth inhibition of DIPG glioma cells, dose response, cell-based, SU-DIPG-XIII, MIPE5.0, CellTiter-Glo, qHTS (AID 1347064; cut-off not given, nearly all actives have AC50 up to about 23 µM;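 as to AC50: cells exposed to compound for 48 hours before the viability read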); settings: SU-DIPG-XIII viability, CellTiter-Glo ATP luminescence
# [9] = SU-DIPG-VI glioma cell viability, MIPE4.0 library, CellTiter-Glo luminescence, qHTS (AID 1347066; cut-off not given, nearly all actives have AC50 up to about 30 µM;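 also: cells exposed to compound for 48 hours before readout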); settings: CellTiter-Glo ATP luminescence
# [10] = JHH-DIPG-1 glioma cell viability, MIPE5.0 library, CellTiter-Glo luminescence, qHTS (AID 1347067; cut-off not given, nearly all actives have AC50 up to about 26 µM;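 also: cells exposed to compound for 48 hours before readout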); settings: JHH-DIPG-1 glioma viability, CellTiter-Glo ATP luminescence
# [11] = SU-DIPG-XXV glioma cell viability, MIPE5.0 library, qHTS (AID 1347068; cut-off not given, nearly all actives have IC50 up to about 30 µM;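 as to IC50: cells exposed to compound for 48 hours before viability readout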)
# [12] = sensitizers of A549 cells to miR-34 induction, primary screen, imaging, A549 dox-inducible miR-34, nuclei and caspase counts (AID 1347080;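 active = compounds whose cell count with miR-34 switched on is under 0.7 times the count with it off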); settings: A549 miR-34 inducible, Hoechst nuclei count, 48 h
# [13] = modifiers of HSF1 nuclear foci, imaging, Selleck Cancer Library (AID 1347162; in the data active = plate-normalised HSF1 focus index below about 0.46); settings: human cells, at 10 µM; SSMD: measured here: HSF1 foci SSMD mean; cell count: measured here: cell number; plate-normalised HSF1 focus index: stronger effect = lower value
# [14] = viability rescue of complex I mutant cybrids, primary screen, cell-based, galactose medium, ATP luminescence (AID 1645843;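 active = z-score of at least 1.8 in each of two replicates, scored against plate mean and spread of sample wells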;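 also: positive z means more ATP and so rescue of galactose-driven cybrid death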); settings: complex I mutant cybrid cells, 72 h, stronger effect = higher value
# [15] = survival rescue of mitochondrial mutant cells in low glucose, primary screen, MELAS cybrids, Rieske KO mouse fibroblasts, CellTiter-Glo (AID 1508586;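 active = mean z-score across replicates of 1.96 or higher in either the MELAS or the Rieske mutant cell line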;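 also: z relative to plate mean and SD of compound and empty wells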)
# [16] = measured here: epithelial PC-3E GFP cell survival
# [17] = measured here: mesenchymal TEM4-18 mCherry cell survival
# [18] = stronger effect = lower value, cell number ratio, induced over uninduced
# [19] = measured here: relative caspase fold change +Dox/-Dox
# [20] = measured here: total cells with miR-34 induction, stronger effect = lower value
# [21] = measured here: total cells without miR-34 induction
# [22] = MELAS cybrid survival, CellTiter-Glo 48 h, stronger effect = higher value
# [23] = Rieske KO mouse fibroblast survival, CellTiter-Glo 72 h
structure (smiles),measurement,setting,value
CC1(C)C2CC[C@]3(C)C(C(=O)C=C4[C@H]5C[C@@](C)(C(=O)O)CC[C@]5(C)CC[C@]43C)[C@@]2(C)CC[C@@H]1O (stereo partly specified),inhibition,[1],-22.8%
same,red/green cell ratio (normalised),[2],1.07 (inactive)
same,normalised cell number,[2]; [16],1.03
same,normalised cell number,[2]; [17],1.11
C[C@@H]1CC[C@@]2(OC1)OC1CC3C4CC=C5C[C@@H](O)CC[C@]5(C)C4CC[C@]3(C)C1[C@@H]2C (stereo partly specified),parasite load remaining,[3],131% (inactive)
same,viability,[3],91.4%
same,red/green cell ratio (normalised),[2],1.13 (inactive)
same,normalised cell number,[2]; [16],1.02
same,normalised cell number,[2]; [17],1.16
CC(=O)O[C@@H]1CC2C(C)(C)C(=O)C=C[C@]2(C)C2CC[C@@]3(C)[C@H](c4ccoc4)OC(=O)[C@H]4O[C@]43[C@@]21C (stereo partly specified),inhibition,[1],-6.23%
same,parasite load remaining,[3],2.66% (inactive)
same,viability,[3],98.4%
same,red/green cell ratio (normalised),[2],1.12 (inactive)
same,normalised cell number,[2]; [16],0.89
same,normalised cell number,[2]; [17],0.99
NC[C@@H]1O[C@H](O[C@@H]2[C@@H](CO)OC(O[C@@H]3[C@@H](O)[C@H](N)C[C@H](N)[C@H]3O[C@H]3O[C@H](CO)[C@@H](O)[C@H](O)[C@H]3N)[C@@H]2O)[C@H](N)[C@@H](O)[C@@H]1O (stereo partly specified),parasite load remaining,[3],141% (inactive)
same,viability,[3],87.6%
same,red/green cell ratio (normalised),[2],1.21 (inactive)
same,normalised cell number,[2]; [16],0.93
same,normalised cell number,[2]; [17],1.13
C1CCN2C[C@H]3C[C@H](CN4CCCC[C@@H]34)[C@H]2C1,inhibition,[1],-43.7%
same,red/green cell ratio (normalised),[2],1.01 (inactive)
same,normalised cell number,[2]; [16],1.18
same,normalised cell number,[2]; [17],1.19
C[N+]1(C)C2CC(OC(=O)[C@@H](CO)c3ccccc3)CC1C1OC12 (stereo partly specified),inhibition,[1],17.7%
same,parasite load remaining,[3],89.5% (inactive) and 73.4% (inactive)
same,viability,[3],78.8% and 91.6%
same,red/green cell ratio (normalised),[2],1.4 (inactive)
same,normalised cell number,[2]; [16],0.85
same,normalised cell number,[2]; [17],1.19
O=C(/C=C/c1ccc(O)c(O)c1)OC(Cc1ccc(O)c(O)c1)C(=O)O (stereo unspecified),parasite load remaining,[3],107% (inactive)
same,viability,[3],70.8%
same,red/green cell ratio (normalised),[2],1.03 (inactive)
same,normalised cell number,[2]; [16],1.08
same,normalised cell number,[2]; [17],1.12
CC1CCC2(OC1)OC1CC3C4CC[C@H]5C[C@@H](O)CC[C@]5(C)C4CC(=O)[C@]3(C)C1C2C (stereo partly specified),inhibition,[1],11.6%
same,parasite load remaining,[3],106% (inactive)
same,viability,[3],69.7%
same,red/green cell ratio (normalised),[2],1.26 (inactive)
same,normalised cell number,[2]; [16],1.02
same,normalised cell number,[2]; [17],1.27
O=C1C(Cl)=C(NCCN2CCOCC2)C(=O)c2ncccc21,remaining activity,[4],118% (inactive)
same,AC50,[5],8.33 µM (active)
same,AC50,[6],6.62 µM (active)
same,AC50,[7],3.32 µM (active)
same,AC50,[8],3.32 µM (active)
same,AC50,[9],2.64 µM (active)
same,AC50,[10],4.68 µM (active)
same,IC50,[11],18.6 µM (active)
same,fold change,[12]; [18],0.881 (inactive)
same,fold change,[12]; [19],1.4
same,cell count,[12]; [20],1390
same,cell count,[12]; [21],1580
same,SSMD,[13],6.65
same,cell count,[13],6880
same,plate-normalised HSF1 focus index,[13],1.4 (inactive)
same,z-score,[14],-0.82 (inactive)
CC(=O)[C@@]1(O)CCC2C3C=C(Cl)C4=CC(=O)[C@@H]5CC5[C@]4(C)C3CC[C@@]21C (stereo partly specified),inhibition,[1],39.2%
same,parasite load remaining,[3],143% (inactive)
same,viability,[3],89.2%
same,red/green cell ratio (normalised),[2],0.82 (inactive)
same,normalised cell number,[2]; [16],1.07
same,normalised cell number,[2]; [17],0.88
CC1=C2C(=CO[C@H](C)[C@H]2C)C(=O)C(C(=O)O)=C1O,inhibition,[1],1.38%
same,red/green cell ratio (normalised),[2],1.08 (inactive) and 1.06 (inactive) and 0.92 (inactive)
same,normalised cell number,[2]; [16],0.92 and 0.97 and 1.03
same,normalised cell number,[2]; [17],0.99 and 1.03 and 0.95
CCCC(=O)Nc1ncnc2c1ncn2C1O[C@@H]2COP(=O)(O)O[C@H]2[C@H]1OC(=O)CCC (stereo partly specified),inhibition,[1],-71.1%
same,parasite load remaining,[3],129% (inactive)
same,viability,[3],95%
same,red/green cell ratio (normalised),[2],0.94 (inactive)
same,normalised cell number,[2]; [16],0.93
same,normalised cell number,[2]; [17],0.88
C[C@@H]1O[C@@H](OC[C@H]2OC(Oc3c(-c4ccc(OCCO)c(OCCO)c4)oc4cc(OCCO)cc(O)c4c3=O)[C@H](O)[C@@H](O)[C@@H]2O)[C@H](O)[C@H](O)[C@H]1O (stereo partly specified),parasite load remaining,[3],141% (inactive)
same,viability,[3],89.1%
same,red/green cell ratio (normalised),[2],0.94 (inactive)
same,normalised cell number,[2]; [16],1.03
same,normalised cell number,[2]; [17],0.96
CC(C)Oc1ccc2c(=O)cc(-c3ccccc3)oc2c1,inhibition,[1],19.6%
same,red/green cell ratio (normalised),[2],0.86 (inactive)
same,normalised cell number,[2]; [16],1.15
same,normalised cell number,[2]; [17],0.99
CC(C)[C@H](CO)Nc1nc(Nc2cccc(Cl)c2)c2ncn(C(C)C)c2n1,remaining activity,[4],115% (inactive)
same,AC50,[5],14.8 µM (active)
same,AC50,[6],20.9 µM (active)
same,AC50,[7],16.6 µM (active)
same,AC50,[8],14.8 µM (active)
same,AC50,[9],20.9 µM (active)
same,AC50,[10],14.8 µM (active)
same,IC50,[11],16.6 µM (active)
same,fold change,[12]; [18],1.01 (inactive)
same,fold change,[12]; [19],0.968
same,cell count,[12]; [20],1040
same,cell count,[12]; [21],1030
same,z-score,[14],-0.745 (inactive)
CC(=O)N1CCCC1C(=O)O (stereo unspecified),parasite load remaining,[3],194% (inactive)
same,viability,[3],68.3%
same,red/green cell ratio (normalised),[2],0.79 (inactive)
same,normalised cell number,[2]; [16],1.3
same,normalised cell number,[2]; [17],1.03
Cc1cc(NC(=O)Nc2ccc(N(C)C)cc2)c2cc(F)cc(F)c2n1,remaining activity,[4],98.2% (inactive)
same,outcome,[5],inactive
same,outcome,[6],inactive
same,outcome,[7],inactive
same,outcome,[8],inactive
same,outcome,[9],inactive
same,outcome,[10],inactive
same,outcome,[11],inactive
same,fold change,[12]; [18],0.902 (inactive) and 0.887 (inactive)
same,fold change,[12]; [19],0.91 and 0.717
same,cell count,[12]; [20],6380 and 7970
same,cell count,[12]; [21],7070 and 8990
same,z-score,[15]; [22],1.11 (inactive)
same,z-score,[15]; [23],-0.687
same,z-score,[14],-0.32 (inactive)
O=C1Nc2ccc(I)cc2/C1=C/c1cc(Br)c(O)c(Br)c1,remaining activity,[4],117% (inactive)
same,outcome,[5],inactive
same,outcome,[7],inactive
same,outcome,[8],inactive
same,outcome,[9],inactive
same,outcome,[10],inactive
same,fold change,[12]; [18],0.983 (inactive) and 1.01 (inactive) and 0.869 (inactive)
same,fold change,[12]; [19],1.44 and 1.3 and 0.748
same,cell count,[12]; [20],8580 and 4160 and 8980
same,cell count,[12]; [21],8730 and 4120 and 10300
same,z-score,[14],-0.635 (inactive) and -0.18 (inactive)
COc1cc(OC)c(NC(=O)Nc2cc(C)on2)cc1Cl,remaining activity,[4],101% (inactive)
same,outcome,[5],inactive
same,outcome,[6],inactive
same,outcome,[7],inactive
same,outcome,[8],inactive
same,outcome,[9],inactive
same,outcome,[10],inactive
same,fold change,[12]; [18],0.801 (inactive) and 0.945 (inactive)
same,fold change,[12]; [19],0.762 and 1.52
same,cell count,[12]; [20],8290 and 9250
same,cell count,[12]; [21],10400 and 9800
same,z-score,[15]; [22],-0.366 (inactive)
same,z-score,[15]; [23],1.34
same,z-score,[14],1.75 (inactive)
COc1ccc([C@@H]2CNC(=O)C2)cc1OC1CCCC1,remaining activity,[4],102% (inactive)
same,outcome,[5],inactive
same,outcome,[7],inactive
same,outcome,[8],inactive
same,outcome,[10],inactive
same,outcome,[11],inactive
same,fold change,[12]; [18],0.954 (inactive)
same,fold change,[12]; [19],0.878
same,cell count,[12]; [20],8940
same,cell count,[12]; [21],9370
same,z-score,[14],-0.11 (inactive)
Cc1[nH]c(/C=C2\C(=O)Nc3ccccc32)c(C)c1CCC(=O)O,remaining activity,[4],95.9% (inactive)
same,AC50,[5],16.6 µM (active)
same,AC50,[7],16.6 µM (active)
same,fold change,[12]; [18],0.887 (inactive)
same,fold change,[12]; [19],1.48
same,cell count,[12]; [20],5970
same,cell count,[12]; [21],6730
same,z-score,[14],0.51 (inactive)
COc1cc2nccc(Oc3ccc(NC(=O)Nc4ccc(F)cc4F)c(F)c3)c2cc1OC,remaining activity,[4],115% (inactive)
same,AC50,[5],5.25 µM (active)
same,outcome,[7],inactive
same,outcome,[9],inactive
same,AC50,[10],4.17 µM (active)
same,fold change,[12]; [18],0.97 (inactive) and 0.906 (inactive)
same,fold change,[12]; [19],1.3 and 1.55
same,cell count,[12]; [20],1960 and 2970
same,cell count,[12]; [21],2020 and 3280
same,z-score,[15]; [22],-0.553 (inactive)
same,z-score,[15]; [23],0.363
same,z-score,[14],-0.37 (inactive)
